Consider 13 compounds from PubChem BioAssay (NCI).

About 83,000 compounds went through this panel and 20% of them were active in at least one assay; those are over-represented in the sample as a whole.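 Single-concentration screen, 48 h exposure, 96-well plates. Endpoint: percent growth. Below 10 = active.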 Unmarked numbers belong to inactive results. Calls of active or inactive are those of the source.

Among the test systems are DU-145 prostate; K-562 leukemia; MALME-3M melanoma; MDA-MB-231 breast; RXF 393 renal; SF-268 CNS; SF-295 CNS; SF-539 CNS; UACC-257 melanoma; M14 melanoma.
What all share (test): NCI-60 one-dose screen, 48 h (100 = growth as untreated, 0 = no growth, -100 = all killed)
Common to all, as to conditions: 10 µM unless noted

On to `C[C@H]1O[C@@H](O[C@H]2[C@@H](O)C[C@H](O[C@H]3[C@@H](O)C[C@H](O[C@H]4CC[C@]5(C)C6CC[C@]7(C)[C@@H](C8=CC(=O)OC8)CC[C@]7(O)C6CC[C@@H]5C4)O[C@@H]3C)O[C@@H]2C)C[C@H](O)[C@@H]1O` (stereo not given in full), for which the growth in the experiment with DU-145 prostate is -100% (active); in the experiment with K-562 leukemia it was -45% (active); with MALME-3M melanoma it was -63.9% (active); with MDA-MB-231 breast, -48.6% (active); with RXF 393 renal, -27.1% (active); with SF-268 CNS it was -100% (active). Moreover, the growth in the experiment with SF-295 CNS was -98.2% (active); in the experiment with SF-539 CNS it was -94.6% (active); in the experiment on UACC-257 melanoma, -100% (active); in the experiment on M14 melanoma, -81.1% (active).

For the compound `NS(=O)(=O)c1ccc(-n2ncc3c(NC4CCCCC4)ncnc32)cc1`, the growth in the experiment on DU-145 prostate is 100%; with K-562 leukemia, 54.4%; in the experiment on MALME-3M melanoma it was 108%; in the experiment with MDA-MB-231 breast it was 85.9%; in the experiment on RXF 393 renal, 13.4%; in the experiment with SF-268 CNS, 116%. Also, the growth was 48.9% with SF-295 CNS, 90.9% in the experiment with SF-539 CNS, 79.6% in the experiment with UACC-257 melanoma and 98.2% in the experiment on M14 melanoma.

Consider `O=C(CC1Sc2ccccc2NC1=O)NNc1cccc(Cl)c1Cl` (stereo not given), for which the growth is 108% with DU-145 prostate; 89.1% in the experiment with K-562 leukemia; 54.6% in the experiment with MALME-3M melanoma; 83.5% in the experiment on MDA-MB-231 breast; 97.6% in the experiment on RXF 393 renal; 91.4% in the experiment with SF-268 CNS. The growth in the experiment with SF-295 CNS is 92.4%; with SF-539 CNS it was 67.3%; in the experiment with UACC-257 melanoma, 99.1%; in the experiment with M14 melanoma it was 112%.

For the compound `CCCCCN1C(=O)CCC1=O`, the growth in the experiment on DU-145 prostate was 101%; with K-562 leukemia, 114%; in the experiment with MALME-3M melanoma, 90.3%; with MDA-MB-231 breast, 109%; in the experiment on RXF 393 renal, 122%; with SF-268 CNS, 93.3%. Also, the growth with SF-295 CNS was 101%; with SF-539 CNS, 102%; in the experiment on UACC-257 melanoma, 99.4%; with M14 melanoma it was 107%.

As to `C/C=C(/C(=C/C)c1ccc(O)cc1)c1ccc(O)cc1`, the growth was 28.2% in the experiment with DU-145 prostate; 22.8% in the experiment on K-562 leukemia; 23.1% in the experiment on MALME-3M melanoma; 49.1% in the experiment on MDA-MB-231 breast; 8.39% (active) in the experiment on RXF 393 renal; 45.6% in the experiment with SF-268 CNS. Also, the growth is 12% in the experiment with SF-295 CNS, -3.67% (active) in the experiment with SF-539 CNS, 53.9% in the experiment with UACC-257 melanoma and 15.4% with M14 melanoma.

Take `Nc1ccccc1C#Cc1ccccc1C#Cc1ccc(OCCCCCCOc2ccc(C#Cc3ccccc3C#Cc3ccccc3N)cc2)cc1`: the growth in the experiment with DU-145 prostate is 121%; in the experiment with K-562 leukemia, 121%; with MALME-3M melanoma, 97.2%; in the experiment on MDA-MB-231 breast, 86%; in the experiment on RXF 393 renal it was 75.3%; in the experiment on SF-268 CNS it was 121%. The growth in the experiment with SF-295 CNS was 106%; with SF-539 CNS, 97.8%; in the experiment with UACC-257 melanoma, 101%; with M14 melanoma, 108%.

Regarding `N#Cc1c(-c2ccccc2)cc(-c2ccccc2)n(CC(=O)O)c1=O`, the growth with DU-145 prostate is 87.5%; with K-562 leukemia, 21.1%; with MALME-3M melanoma it was 56.2%; in the experiment with MDA-MB-231 breast, 60.3%; with RXF 393 renal, 62.3%; in the experiment with SF-268 CNS, 67.2%. Moreover, the growth with SF-295 CNS is 36.8%; with SF-539 CNS, 66.5%; in the experiment on UACC-257 melanoma it was 64.4%; with M14 melanoma, 26.3%.

Consider `N#Cc1c(-c2ccccc2)cc(-c2ccccc2)n(CCCCC(=O)O)c1=O`, for which the growth was 107% in the experiment with DU-145 prostate; 80.8% in the experiment on K-562 leukemia; 87.8% with MALME-3M melanoma; 91% in the experiment with MDA-MB-231 breast; 89.7% in the experiment on RXF 393 renal; 94% in the experiment with SF-268 CNS. Besides, the growth in the experiment on SF-295 CNS is 82.8%; in the experiment with SF-539 CNS, 93.5%; in the experiment with UACC-257 melanoma, 94.1%; with M14 melanoma it was 86.4%.

In the case of `CC(=O)N1N=C(c2ccc(Cl)cc2)CC1c1c(C)nn(-c2ccccc2)c1N(C)Cc1ccccc1` (stereo not given), the growth in the experiment with DU-145 prostate is 94.5%; with K-562 leukemia, 61.9%; in the experiment with MALME-3M melanoma, 83.1%; in the experiment with MDA-MB-231 breast, 81.1%; in the experiment with RXF 393 renal it was 72.7%; with SF-268 CNS, 77.8%. Also, the growth in the experiment on SF-295 CNS is 82.7%; with SF-539 CNS, 93.8%; with UACC-257 melanoma it was 50.4%; in the experiment on M14 melanoma, 79.9%.

Take `CC(=O)[C@H]1CC[C@H]2[C@@H]3C[C@H](C)C4=CC(=O)CC[C@]4(C)[C@H]3C(=O)C[C@]12C`: the growth was 112% in the experiment with DU-145 prostate; 106% in the experiment with K-562 leukemia; 109% in the experiment with MALME-3M melanoma; 108% in the experiment on MDA-MB-231 breast; 103% in the experiment on RXF 393 renal; 96.6% with SF-268 CNS. Further, the growth in the experiment with SF-295 CNS is 120%; in the experiment with SF-539 CNS, 98.5%; with UACC-257 melanoma, 102%; in the experiment with M14 melanoma, 101%.

Take `C/C(=C\CCc1ccoc1)CC/C=C(\C)CCCN1CCSCC1`: the growth is 92.9% with DU-145 prostate; 56.6% in the experiment with K-562 leukemia; 104% in the experiment on MALME-3M melanoma; 80% in the experiment with MDA-MB-231 breast; 78.8% in the experiment with RXF 393 renal; 96.4% in the experiment on SF-268 CNS. For the same compound, the growth with SF-295 CNS is 46.9%; in the experiment with SF-539 CNS, 92.1%; in the experiment on UACC-257 melanoma it was 61.1%; with M14 melanoma it was 81.6%.

Take `O=C1C2C(C(=O)N1CC[Se][Se]CCN1C(=O)C3C(C1=O)[C@H]1C=C[C@@H]3C1)[C@H]1C=C[C@@H]2C1` (stereo not given in full): the growth in the experiment with DU-145 prostate was -46.7% (active); in the experiment with K-562 leukemia, 7.86% (active); in the experiment on MALME-3M melanoma, -35.6% (active); in the experiment on MDA-MB-231 breast it was -33.8% (active); in the experiment on RXF 393 renal it was -89% (active); in the experiment with SF-268 CNS, -45.8% (active). Also, the growth with SF-295 CNS was -78.2% (active); in the experiment on SF-539 CNS, -86.7% (active); with UACC-257 melanoma, -63.8% (active); with M14 melanoma it was -20% (active).

As for `CC1CN(CC(O)c2ccc(Br)cc2)CCO1` (stereo not given), the growth was 114% in the experiment on DU-145 prostate; 96.9% in the experiment with K-562 leukemia; 116% in the experiment on MALME-3M melanoma; 123% in the experiment on MDA-MB-231 breast; 124% in the experiment with RXF 393 renal; 99.9% in the experiment with SF-268 CNS. The growth was 112% in the experiment on SF-295 CNS, 106% with SF-539 CNS, 105% with UACC-257 melanoma and 104% with M14 melanoma.
